# From PubChem BioAssay
# APOBEC3G inh: inhibitors of human APOBEC3G DNA deaminase; AID 493012; 0.28% of 330,000 active; Q9HC16; recombinant A3G, ssDNA deamination FAM/TAMRA fluorescence; inhibition, % at 20 µM;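 active = inhibition of at least 40% at 20 µM, with no more than 30% in the related APOBEC3A deaminase screen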
# ALR H2O2 inh: inhibitors of human sulfhydryl oxidase ALR. P55789. purified ALR, DTT oxidation, H2O2 HRP-luminol luminescence. inhibition, % (concentration not given with the values). 3.8% of 290,000 active. AID 485317;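 active = mean replicate inhibition above about 79%, with every replicate also reaching it, limit read from the data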
# Target sequence (P55789 whole entry, looked up): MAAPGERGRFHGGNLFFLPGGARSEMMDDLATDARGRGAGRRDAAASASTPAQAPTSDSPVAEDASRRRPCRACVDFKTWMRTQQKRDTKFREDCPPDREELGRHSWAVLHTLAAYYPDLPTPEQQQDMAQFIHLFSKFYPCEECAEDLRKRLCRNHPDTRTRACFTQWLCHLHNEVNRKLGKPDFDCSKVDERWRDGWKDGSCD
# CendR NRP1 mod: NRP-1/CendR interaction modulation; AID 602438; inhibition, % at 25 µM; FAM-RPARPAR peptide binding to NRP-1, fluorescence polarization; 0.85% of 360,000 active;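 active = inhibition or corrected inhibition above about 18%, plus a signal ratio from 0.5 to 1.5, limit read from the data, passing the limit was not always enough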
# APOBEC3A inh: human APOBEC3A DNA deaminase inhibition | recombinant A3A, FAM/TAMRA ssDNA deamination fluorescence | inhibition, % at 20 µM | 0.41% of 330,000 active;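 active = at least 40% inhibition at 20 µM here, with at most 30% in a related deaminase screen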
# Target sequence (P31941 whole entry, looked up): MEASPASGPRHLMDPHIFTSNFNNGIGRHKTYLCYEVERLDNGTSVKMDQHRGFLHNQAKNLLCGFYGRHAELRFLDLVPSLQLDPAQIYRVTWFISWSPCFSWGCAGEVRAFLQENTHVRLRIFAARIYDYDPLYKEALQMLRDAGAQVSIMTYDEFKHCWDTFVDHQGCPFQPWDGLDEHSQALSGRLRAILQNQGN
# Yeast superoxide: yeast age-related superoxide inhibition as caloric restriction mimetic | S. cerevisiae aged cells, superoxide DHE fluorescence; hits give low values | superoxide response (% of plate mean), % at 10 µM | 0.18% of 330,000 active | AID 2690;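 active = superoxide response under a set limit, about three screen SD below normal, cut at about 65% in these data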;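 note: yeast aged for seven days with compound at 30 °C before DHE staining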
# M18AAP inhibitor: PfM18AAP enzyme inhibition. recombinant PfM18AAP, H-Glu-NHMec fluorogenic cleavage. inhibition, % at 7.35 µM. 1.2% of 290,000 active. AID 1822;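 active = inhibition above the campaign mean inhibition over all tested compounds plus 3 SD, cut at about 28% in these data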
# A number is an active result; i = inactive; ? = inconclusive; nt = no result given. Only some compounds are listed: those with a hit (about 5.2% of all), similar ones and a draw of the others.
SMILES,APOBEC3G inh,ALR H2O2 inh,CendR NRP1 mod,APOBEC3A inh,Yeast superoxide,M18AAP inhibitor
Cc1ccc(S(=O)(=O)N/N=C\c2cn(CC(N)=O)c3ccccc23)cc1C,i,i,25.2,i,i,i
C=CCSc1nc(N)c(C(=O)Nc2ccccc2OC)cc1C(=O)Nc1ccccc1,i,i,i,i,i,i
CC1=C(C)CS(=O)N(S(=O)(=O)c2ccccc2)C1 (stereo not given),i,98.8,i,i,i,i
CC(C)CC(=O)NC(=S)Nc1ccccc1F,i,i,i,i,i,i
CC(C)Sc1nc2ccccc2n2cnnc12,i,99,i,i,i,i
CC(C)CCN1CC(O)=C(c2nc3ccccc3[nH]2)C1=N,i,i,i,i,i,i
Cc1cc(C)nc(NS(=O)(=O)c2ccc(NC(=O)Nc3ccccc3)cc2)n1,i,i,i,i,i,i
COc1cc(/C=N/NC(=O)C(=O)N2CCCCCC2)ccc1O,i,99,i,i,i,i
Cc1sc(N)nc1-c1ccc2c(c1)OCCO2,i,i,i,i,i,i
Cn1nnnc1SCc1csc(Nc2ccccc2)n1,i,90,i,i,i,i
Cc1cc(C)n(CCC(=O)N/N=C/c2c(O)ccc3ccccc23)n1,i,nt,34.1,i,i,i
COc1ccc(-c2nc3n(c2C)Cc2ccccc2-3)cc1,i,99,i,i,i,i
CC(C)Cn1c(-c2ccc(Br)cc2)c[nH]c1=S,i,96.9,i,i,i,i
Cc1c(C(=O)O)sc2c1c(=O)n(Cc1ccccc1)c(=O)n2C,i,nt,i,i,i,i
CCOC(=O)c1c(/N=C/c2cc(C)ccc2O)sc2c1CCN(C)C2,i,98,i,i,i,i
CCCCCN1CC(O)=C(c2nc3ccccc3[nH]2)C1=N,i,i,i,i,i,i
COc1cc(NC(=O)CN2c3ccccc3CC2C)cc(OC)c1OC (stereo not given),i,97,i,i,i,i
COc1ccc(C)cc1NC(=O)N1CCC(CO)(CC2CCCCO2)CC1 (stereo not given),i,nt,i,i,i,i
CCn1c2ccccc2c2cc(CNCc3ccc(OC)cc3OC)ccc21,i,i,i,i,i,i
Fc1cccc(/C=N/Nc2ncnc3nc[nH]c23)c1,i,i,i,i,i,29.7
CC(Oc1ccc(F)cc1)C(=O)Nc1ccc(N2CCOCC2)cc1N1CCOCC1 (stereo not given),i,?,i,i,i,nt
Cc1cc(N=Nc2ccccc2C(=O)O)c(C)c(C)c1O,i,80.6,i,i,i,i
CCC(C(=O)N1CCN(c2cccc(Cl)c2)CC1)c1ccccc1 (stereo not given),i,i,i,i,i,i
COc1ccc(Nc2ccnc3ccccc23)cc1,i,i,i,i,i,i
CN(C)c1ccc(/C=N/n2c(-c3ccccc3Br)n[nH]c2=S)cc1,i,96,i,i,i,i
SMILES,APOBEC3G inh,ALR H2O2 inh,CendR NRP1 mod,APOBEC3A inh,Yeast superoxide,M18AAP inhibitor
COc1cc(/C=C2/C(=O)c3cccc([N+](=O)[O-])c3C2=O)c(Br)cc1O,nt,nt,i,nt,i,30
O=C1C=C(N2CCOCC2)c2cccc3cccc1c23,nt,nt,28.0,nt,nt,nt
COc1ccc(CNC(=O)CN2C(=O)CSc3ccc(S(=O)(=O)N4CCOCC4)cc32)cc1,i,i,33,i,i,i
COc1ccc(Cn2c(C3CC3)nc3ccc(NC(C)=O)cc3c2=O)cc1,i,i,i,i,i,i
COc1ccc(NC(=O)c2cc(S(=O)(=O)NCC3COc4ccccc4O3)ccc2F)cc1 (stereo not given),i,nt,i,i,i,i
O=C(Nc1ccc2cn[nH]c2c1)c1c(Cl)cccc1Cl,i,i,i,i,i,i
Clc1c(CSc2nc3ccccc3o2)nc2sccn12,i,i,i,i,i,i
C=C(C)Cn1c(SCC(=O)O)nnc1-c1ccccc1,i,i,28,i,i,i
Cc1nn(CCc2n[nH]c(=S)n2C)c(C)c1Br,i,94,i,i,i,i
COCCNC(=O)C(c1ccc(C)cc1)N(CCOC)C(=O)CCC(=O)Nc1nccs1 (stereo not given),i,i,i,i,i,i
CN(C)S(=O)(=O)c1ccc(S(=O)(=O)NCCN2CCOCC2)cc1,i,i,i,i,i,i
O=C(Cn1sc2ccccc2c1=O)Nc1ccc(Cl)cc1,nt,nt,i,nt,nt,nt
